Article PMC9911399, “Two distinct binding modes provide the RNA-binding protein RbFox with extraordinary sequence specificity”
Residue numbers refer to the chain shown, from its start. Whole data set: some 16,000 sequences, median “ka relative to ugcaugu” near 0.0091, cut for the highest 2% near 0.032. The entries come from a sample that favours the highest values as a whole.

T1: RBFOX1 RRM (Homo sapiens, UniProt Q9NWB1 109-208)
T1 sequence: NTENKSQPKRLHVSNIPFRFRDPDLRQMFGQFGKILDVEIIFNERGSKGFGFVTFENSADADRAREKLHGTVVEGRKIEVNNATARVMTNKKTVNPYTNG

B1: UGUCCGA (DNA:RNA)
RNA: GGGAGACCGGAAUUCAGAUUGUCCUGUCCGAUUAAAUCCCGUCGUAGCCACCA
DNA 1: CAATCTGAATTCCGGTCTCCC
DNA 2: TGGTGGCTACGACGGGATT
B2: CCAGGCU (DNA:RNA)
RNA: GGGAGACCGGAAUUCAGAUUGUCCCCAGGCUUUAAAUCCCGUCGUAGCCACCA
DNA 1: CAATCTGAATTCCGGTCTCCC
DNA 2: TGGTGGCTACGACGGGATT
B3: UAGUUGG (DNA:RNA)
RNA: B1 RNA with G26A, U27G, C28U, C29U, A31G
DNA 1: CAATCTGAATTCCGGTCTCCC
DNA 2: TGGTGGCTACGACGGGATT
B4: CCAAUAG (DNA:RNA)
RNA: B2 RNA with G28A, G29U, C30A, U31G
DNA 1: CAATCTGAATTCCGGTCTCCC
DNA 2: TGGTGGCTACGACGGGATT
B5: UCAAGAG (DNA:RNA)
RNA: B2 RNA with C25U, G28A, C30A, U31G
DNA 1: CAATCTGAATTCCGGTCTCCC
DNA 2: TGGTGGCTACGACGGGATT
B6: GUUUUAG (DNA:RNA)
RNA: B1 RNA with U25G, G26U, C28U, C29U, G30A, A31G
DNA 1: CAATCTGAATTCCGGTCTCCC
DNA 2: TGGTGGCTACGACGGGATT
B7: GCGGAGC (DNA:RNA)
RNA: B2 RNA with C25G, A27G, G29A, C30G, U31C
DNA 1: CAATCTGAATTCCGGTCTCCC
DNA 2: TGGTGGCTACGACGGGATT
B8: CCUUACC (DNA:RNA)
RNA: B2 RNA with A27U, G28U, G29A, U31C
DNA 1: CAATCTGAATTCCGGTCTCCC
DNA 2: TGGTGGCTACGACGGGATT
B9: CCGUAGA (DNA:RNA)
RNA: B2 RNA with A27G, G28U, G29A, C30G, U31A
DNA 1: CAATCTGAATTCCGGTCTCCC
DNA 2: TGGTGGCTACGACGGGATT
B10: UGCUGGU (DNA:RNA)
RNA: B1 RNA with U27C, C28U, C29G, A31U
DNA 1: CAATCTGAATTCCGGTCTCCC
DNA 2: TGGTGGCTACGACGGGATT
B11: UGUCCCG (DNA:RNA)
RNA: B1 RNA with G30C, A31G
DNA 1: CAATCTGAATTCCGGTCTCCC
DNA 2: TGGTGGCTACGACGGGATT
B12: UGUGCCG (DNA:RNA)
RNA: B1 RNA with C28G, G30C, A31G
DNA 1: CAATCTGAATTCCGGTCTCCC
DNA 2: TGGTGGCTACGACGGGATT
B13: UGUUGCC (DNA:RNA)
RNA: B1 RNA with C28U, C29G, G30C, A31C
DNA 1: CAATCTGAATTCCGGTCTCCC
DNA 2: TGGTGGCTACGACGGGATT
B14: UGGUGCC (DNA:RNA)
RNA: B2 RNA with C25U, C26G, A27G, G28U, U31C
DNA 1: CAATCTGAATTCCGGTCTCCC
DNA 2: TGGTGGCTACGACGGGATT
B15: UGUAGCC (DNA:RNA)
RNA: B1 RNA with C28A, C29G, G30C, A31C
DNA 1: CAATCTGAATTCCGGTCTCCC
DNA 2: TGGTGGCTACGACGGGATT
B16: UGGUUCG (DNA:RNA)
RNA: B1 RNA with U27G, C28U, C29U, G30C, A31G
DNA 1: CAATCTGAATTCCGGTCTCCC
DNA 2: TGGTGGCTACGACGGGATT
B17: GUGCCUG (DNA:RNA)
RNA: B1 RNA with U25G, G26U, U27G, G30U, A31G
DNA 1: CAATCTGAATTCCGGTCTCCC
DNA 2: TGGTGGCTACGACGGGATT
B18: GUCCUGG (DNA:RNA)
RNA: B1 RNA with U25G, G26U, U27C, C29U, A31G
DNA 1: CAATCTGAATTCCGGTCTCCC
DNA 2: TGGTGGCTACGACGGGATT
B19: UUGCCUG (DNA:RNA)
RNA: B1 RNA with G26U, U27G, G30U, A31G
DNA 1: CAATCTGAATTCCGGTCTCCC
DNA 2: TGGTGGCTACGACGGGATT
B20: UGCCUGG (DNA:RNA)
RNA: B1 RNA with U27C, C29U, A31G
DNA 1: CAATCTGAATTCCGGTCTCCC
DNA 2: TGGTGGCTACGACGGGATT
B21: UGGUUCC (DNA:RNA)
RNA: B1 RNA with U27G, C28U, C29U, G30C, A31C
DNA 1: CAATCTGAATTCCGGTCTCCC
DNA 2: TGGTGGCTACGACGGGATT
B22: GAGUCGU (DNA:RNA)
RNA: B1 RNA with U25G, G26A, U27G, C28U, A31U
DNA 1: CAATCTGAATTCCGGTCTCCC
DNA 2: TGGTGGCTACGACGGGATT
B23: AUGCAAU (DNA:RNA)
RNA: B2 RNA with C25A, C26U, A27G, G28C, G29A, C30A
DNA 1: CAATCTGAATTCCGGTCTCCC
DNA 2: TGGTGGCTACGACGGGATT
B24: AGAUGAG (DNA:RNA)
RNA: B2 RNA with C25A, C26G, G28U, C30A, U31G
DNA 1: CAATCTGAATTCCGGTCTCCC
DNA 2: TGGTGGCTACGACGGGATT
B25: ACGGGCC (DNA:RNA)
RNA: B2 RNA with C25A, A27G, U31C
DNA 1: CAATCTGAATTCCGGTCTCCC
DNA 2: TGGTGGCTACGACGGGATT
B26: UGCCUCC (DNA:RNA)
RNA: B1 RNA with U27C, C29U, G30C, A31C
DNA 1: CAATCTGAATTCCGGTCTCCC
DNA 2: TGGTGGCTACGACGGGATT
B27: UGCCUUG (DNA:RNA)
RNA: B1 RNA with U27C, C29U, G30U, A31G
DNA 1: CAATCTGAATTCCGGTCTCCC
DNA 2: TGGTGGCTACGACGGGATT
B28: UGCUGCC (DNA:RNA)
RNA: B2 RNA with C25U, C26G, A27C, G28U, U31C
DNA 1: CAATCTGAATTCCGGTCTCCC
DNA 2: TGGTGGCTACGACGGGATT
B29: UAGUAGG (DNA:RNA)
RNA: B1 RNA with G26A, U27G, C28U, C29A, A31G
DNA 1: CAATCTGAATTCCGGTCTCCC
DNA 2: TGGTGGCTACGACGGGATT
B30: GGGGUGU (DNA:RNA)
RNA: B2 RNA with C25G, C26G, A27G, G29U, C30G
DNA 1: CAATCTGAATTCCGGTCTCCC
DNA 2: TGGTGGCTACGACGGGATT
B31: GGUGUGU (DNA:RNA)
RNA: B1 RNA with U25G, C28G, C29U, A31U
DNA 1: CAATCTGAATTCCGGTCTCCC
DNA 2: TGGTGGCTACGACGGGATT
B32: CGGGUGU (DNA:RNA)
RNA: B2 RNA with C26G, A27G, G29U, C30G
DNA 1: CAATCTGAATTCCGGTCTCCC
DNA 2: TGGTGGCTACGACGGGATT
B33: CGGUGUU (DNA:RNA)
RNA: B2 RNA with C26G, A27G, G28U, C30U
DNA 1: CAATCTGAATTCCGGTCTCCC
DNA 2: TGGTGGCTACGACGGGATT
B34: GGGUGUU (DNA:RNA)
RNA: B2 RNA with C25G, C26G, A27G, G28U, C30U
DNA 1: CAATCTGAATTCCGGTCTCCC
DNA 2: TGGTGGCTACGACGGGATT
B35: CCCGGGU (DNA:RNA)
RNA: B2 RNA with A27C, C30G
DNA 1: CAATCTGAATTCCGGTCTCCC
DNA 2: TGGTGGCTACGACGGGATT

Target: T1, RBFOX1 RRM
Test: EMSA; HiTS-Eq, 1 nM pool, 10 min; buffer printed only for the single-RNA assays: 10 mM Tris pH 7.5, 150 mM NaCl, 3.4 mM EDTA, 0.001% NP-40, 30 C
Conditions: tags: His6 N-terminal (pET28a); label: 5' 32P
Method in brief: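 Purified wild-type or mutant RbFox RRM at increasing concentrations was equilibrated with 1 nM of 5′-radiolabelled RNA carrying 7 randomized nucleotides for 10 min in 50 µL. Unbound RNA was separated by 8% native PAGE and sequenced. Relative association constants came from read-count changes of each RNA species compared with the control reaction, normalised to the cognate motif.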

Binder | binding signal
B1 | 0.0182 KA relative to UGCAUGU
B2 | 0.00926 KA relative to UGCAUGU
B3 | 0.0164 KA relative to UGCAUGU
B4 | 0.00034 KA relative to UGCAUGU
B5 | 0.00877 KA relative to UGCAUGU
B6 | 0.0145 KA relative to UGCAUGU
B7 | 0.0117 KA relative to UGCAUGU
B8 | 0.00281 KA relative to UGCAUGU
B9 | 0.00944 KA relative to UGCAUGU
B10 | 0.028 KA relative to UGCAUGU
B11 | 0.0122 KA relative to UGCAUGU
B12 | 0.0199 KA relative to UGCAUGU
B13 | 0.0243 KA relative to UGCAUGU
B14 | 0.0219 KA relative to UGCAUGU
B15 | 0.0129 KA relative to UGCAUGU
B16 | 0.0375 KA relative to UGCAUGU
B17 | 0.0397 KA relative to UGCAUGU
B18 | 0.0183 KA relative to UGCAUGU

Binder | binding signal
B19 | 0.0452 KA relative to UGCAUGU
B20 | 0.0474 KA relative to UGCAUGU
B21 | 0.0214 KA relative to UGCAUGU
B22 | 0.0129 KA relative to UGCAUGU
B23 | 0.00453 KA relative to UGCAUGU
B24 | 0.0142 KA relative to UGCAUGU
B25 | 0.0142 KA relative to UGCAUGU
B26 | 0.00846 KA relative to UGCAUGU
B27 | 0.0505 KA relative to UGCAUGU
B28 | 0.0265 KA relative to UGCAUGU
B29 | 0.00933 KA relative to UGCAUGU
B30 | 0.038 KA relative to UGCAUGU
B31 | 0.0173 KA relative to UGCAUGU
B32 | 0.0321 KA relative to UGCAUGU
B33 | 0.0192 KA relative to UGCAUGU
B34 | 0.0233 KA relative to UGCAUGU
B35 | 0.00573 KA relative to UGCAUGU
